Here are results for 40 compounds from PubChem BioAssay (NCATS).

Records with an inconclusive call do not appear. Entries that show only a call come without a potency. Active and inactive are the calls of the source. The call rests on the fitted dose curve; in most records, active means well fitted inhibition curve with a large enough effect; inconclusive means small, poorly fitted or top-dose-only effect; inactive means flat fitted curve, though single readings scatter.

Chain of Calcium and integrin-binding protein 1 (Homo sapiens) (Q99828 whole entry, looked up): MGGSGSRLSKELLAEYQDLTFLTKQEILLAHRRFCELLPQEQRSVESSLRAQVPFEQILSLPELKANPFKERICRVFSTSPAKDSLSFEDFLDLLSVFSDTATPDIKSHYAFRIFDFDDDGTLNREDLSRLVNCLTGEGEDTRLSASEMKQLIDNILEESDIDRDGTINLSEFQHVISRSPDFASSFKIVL

This experiment addresses Calcium and integrin-binding protein 1 (Homo sapiens) (UniProt Q99828). In words: Primary qHTS for Identification of Calcium Integrin Binding Protein 1 (CIB1) Competitor (AID 1508620). Further: top concentration of the series differs between compounds. The conditions noted are these: CIB1-GST / FITC-alphaIIb peptide fluorescence polarization; series mostly up to 114 µM. In short, it runs like this:
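Fluorescence polarization competition: GST-tagged CIB1 (1 uM final) preincubated with compound 15 min at room temperature, then FITC-labelled alphaIIb peptide (100 nM final) added. After 15 min at room temperature, polarization read at Ex 480/Em 540.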
With `O=C(NC1CCCc2c1cnn2-c1ccc(F)cc1F)c1cnon1` (stereo not given), the Potency entry was “inactive”. The result for `CN(C)c1cccc(-c2cnc(N3CCC(C(N)=O)CC3)nc2)c1` reads “inactive”. The result for `COc1ccccc1-c1nnc(SCC#CCOC(=O)c2ccc(F)cc2)o1` reads “inactive”; that for `Cc1ccc(-c2ccc(=O)n(CC(=O)NCCc3ccccc3)n2)cc1`, “inactive”. Regarding `COc1ccc(CNc2ccc(S(=O)(=O)Nc3nccs3)cc2)cc1O`, the Potency result was “inactive”. The result for `O=C(Nc1ccc(-c2cccnc2)nc1)c1cccs1` reads “inactive”; that for `O=C(Nc1ccc(-c2nc3ccccc3[nH]2)cc1)c1ccc(Cl)c(Cl)c1`, “inactive”.

For `Cc1ccc(NS(=O)(=O)c2cc3c(cc2N(C)C)NC(=O)CC3)cc1C`, the Potency entry is “inactive”. The result for `N#Cc1ccccc1CCc1nc2ncc(Br)cc2[nH]1` reads “inactive”. As to `Cc1cc2c(s1)c1c(C)nn(Cc3ccccc3F)c(=O)c1n2C`, the Potency entry was “inactive”. Under `O=S(=O)(NC[C@@H]1CCC[C@H](CNS(=O)(=O)c2c(F)cccc2F)C1)c1ccc2c(c1)OCCO2` stands “inactive”; under `O=C1CCCC2=C1C(c1[nH]ncc1Cl)N=C(Nc1nc3cc(F)ccc3o1)N2` (stereo not given), “inactive”. Under `Cc1sc(NC(=O)Cc2ccc3c(c2)OCO3)nc1-c1ccc2c(c1)CCN2C` stands “inactive”. In the case of `Cc1cc2c(s1)c1cnn(Cc3cccc(Cl)c3)c(=O)c1n2C`, the Potency result was “inactive”. With `c1ccc(OCc2nnc3n2N=C(c2ccccc2)CS3)cc1`, the Potency entry is “inactive”.

Turning to `Cc1csc(CNc2ncnc3ccc(-c4cccc(Cl)c4)cc23)c1`, the Potency result is “inactive”. Under `CC(=O)Nc1ccc(S(=O)(=O)Nc2ccc(C)c(C)c2)cc1` stands “inactive”; under `COC(=O)c1ccnc(NCc2ccc(O)c3ncccc23)c1`, “inactive”; under `c1nc(NCC2CCCOC2)c2cc(-c3ccc4c(c3)OCO4)ccc2n1` (stereo not given), “inactive”.

Take `Cc1cc(C)n2ncc(C(=O)Nc3ccc(Br)cc3)c2n1`: the Potency result is “inactive”. Consider `CCC(=O)NC(C)c1cc(Cl)c2cccnc2c1O` (stereo not given), for which the Potency entry was “inactive”.

Consider `N#Cc1nc(Nc2ccc(F)cc2)nc(NC2CCCC2)n1`, for which the Potency result was “inactive”.

As to `CC(C)(C)OC(=O)N1CCN(c2ccc(NCc3ccnc(-c4ccc(C#N)cc4)n3)cc2)CC1`, the Potency result is “inactive”. The result for `CC1=C(C(=O)Nc2ccccc2)C(c2ccccc2Cl)N=C(Nc2nc3ccccc3o2)N1` (stereo not given) reads “inactive”; that for `COc1ccc(C2Nc3ccccc3C(=O)N2Cc2ccco2)cc1COc1c(C)cccc1C` (stereo not given), “inactive”; that for `COc1ccc(-c2ccc(Nc3nc(-c4ccncc4)nc4ccccc34)cc2F)cc1F`, “inactive”. The result for `Cc1cc(C)nc(NC(=S)N2CCN(c3cccc4[nH]ccc34)CC2)c1` reads “inactive”. In the case of `CCOc1ccc(CCN(C)C(=O)c2cc3sccc3n2Cc2ccccc2)cc1OCC`, the Potency entry was “inactive”. For `CC(=O)Nc1sc2c(c1-c1nc3ccccc3s1)CN(C(C)C)C2`, the Potency entry was “inactive”. The result for `Cc1cc2c(s1)c1cnn(Cc3ccc(F)c(F)c3)c(=O)c1n2C` reads “inactive”. Consider `Cc1nc(CNc2ncnc3ccc(-c4ccoc4C)cc23)cs1`, for which the Potency entry was “inactive”. Regarding `Cc1cc(C)n2ncc(C(=O)Nc3ccc(Cl)c(Cl)c3)c2n1`, the Potency result is “inactive”. The result for `Cc1cccc(N2CCN(C(=S)Nc3cc(C)ccn3)CC2)c1` reads “inactive”.

`Cc1nnc(-c2cnn(C)c2N)n1CCCn1cccc1`: the Potency result was “inactive”. As for `COc1cccc(C2c3c(ncn(-c4ccc(C)cc4)c3=N)Oc3ccc4ccccc4c32)c1` (stereo not given), the Potency result was “inactive”. The result for `O=[N+]([O-])c1ccccc1S(=O)(=O)Nc1cccc2cccnc12` reads “inactive”; that for `CCC(O)(c1nnc(NCc2ccc3c(-c4ccc(F)cc4)cc(=O)oc3c2)o1)C(F)(F)F` (stereo not given), “inactive”; that for `O=C(O)c1ccc(S(=O)(=O)N[C@H](Cc2c[nH]c3ccccc23)C(=O)O)cc1`, “inactive”. Regarding `COc1ccc(C2Nc3ccccc3C(=O)N2Cc2ccc(CNC(=O)CO)cc2)cc1COc1ccc(NC(C)=O)cc1` (stereo not given), the Potency entry was “inactive”.

Turning to `CS(=O)(=O)c1ccccc1-c1csc(N2CCC(C(N)=O)CC2)n1`, the Potency result is “inactive”.
